Rows were chosen to be rich in hits. Some 19% of all compounds tested hit in one or more screens of this group.
CHX counter – Cycloheximide Counterscreen for Small Molecule Inhibitors of Shiga Toxin; 300,000 compounds, 12% hits; max response, %; cell reporter, cycloheximide protein synthesis inhibition counterscreen; in the data active = max response mostly above about 13%, no sharp cut-off; inactive = mostly below about 14%; note: read at 38.3 µM for the half of the compounds with a filed dose; 0% is about no effect
Pf growth 96h – Primary qHTS for delayed death inhibitors of the malarial parasite plastid, 96 hour incubation | P. falciparum luciferase reporter growth, 96 h | Potency, µM (titrated, usually from 28.7 µM), for the others: at the top dose activity change, negative = inhibition, actives largely listed as inhibitors | 320,000 compounds, 6.9% hits | AID 504834, 2011; note: potency is the fitted concentration of half-maximal effect; % is set by controls: 0 for no effect and ±100 for the full control effect
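Readout is luminescence from an integrated firefly luciferase in P. falciparum. Red cells, 2% hematocrit and 0.05% parasitemia final, were cultured with compound through two parasite generations (96 hours) at 37 C, 5% CO2.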
Shiga inhibitor – A qHTS for Small Molecule Inhibitors of Shiga Toxin | 290,000 compounds, 9.2% hits | Vero cells, Shiga toxin protein synthesis inhibition reporter | inhibition, % at 38.7 µM; in the data active = inhibition mostly above about 28%, no sharp cut-off; inactive = mostly below about 43%; note: 0% is about no effect
MARV entry inh – qHTS for inhibitors of binding or entry into cells for Marburg Virus | Potency, µM (doses to about 37.8 µM), for inactives: at the top dose activity change, negative = inhibition, usual class: inhibitors | Marburg virus pseudotyped entry inhibition, cell reporter | AID 540276, 2011 | 300,000 compounds, 1.8% hits; calls by dose curve; tested in HEK293 cells; note: potency is the fitted concentration of half-maximal effect; % is set by controls: 0 for no effect and ±100 for the full control effect
LASV entry inh – qHTS for Inhibitors of binding or entry into cells for Lassa Virus | 300,000 compounds, 1.2% hits | Potency, µM (top dose mostly 37.9 µM), for inactives: top-dose activity change, negative = inhibition, actives largely listed as inhibitors | Lassa virus pseudotype entry inhibition, cell reporter | AID 540256, 2011; calls by dose curve; tested in HEK293 cells; note: potency is the fitted concentration of half-maximal effect; % is set by controls: 0 for no effect and ±100 for the full control effect; nearly all actives have a fitted effect of over 50% in size
Pf growth 48h – Primary qHTS for delayed death inhibitors of the malarial parasite plastid, 48 hour incubation. P. falciparum luciferase growth in erythrocytes, 48 h. Potency, µM (series often up to 28.7 µM), inactives show top-dose activity change, negative = inhibition, hits mostly inhibitors. 310,000 compounds, 5.9% hits; note: potency is the fitted concentration of half-maximal effect; % is set by controls: 0 for no effect and ±100 for the full control effect
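Read-out is firefly luciferase luminescence from an integrated reporter in P. falciparum, so falling signal marks reduced parasite growth. Infected erythrocytes were at 2% hematocrit and 0.1% parasitemia (final) in Albumax-supplemented RPMI 1640.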
The depositor's hits bear a star; i = inactive; ? = inconclusive; . = no result shown; + = active, no number; [ ] = remark or other dose. Unless noted, calls come from the whole dose curve; as a rule, active = well fitted inhibition curve with a large enough effect; inconclusive = small, poorly fitted or top-dose-only effect, or another doubt; inactive = no such curve, though single readings can be large or run the other way.

SMILES	CHX counter	Pf growth 96h	Shiga inhibitor	MARV entry inh	LASV entry inh	Pf growth 48h
O=C(Nc1ccccc1OC(F)F)c1ccc(F)cc1	8	39%	12	12%[46.1 µM]	-2%	-9%
Cc1ccc(NS(=O)(=O)c2ccc(C(=O)NCC3CCCO3)cc2)cc1 (configuration not stated)	1	7%	-12	-10%[46.1 µM]	?	-6%
O=C(Nc1cccnc1)c1cc2cc(Br)ccc2o1	22*	?	.	.	.	36%
CCOC(=O)c1c(NC(=O)Cc2cccs2)sc(C(=O)N2CCCCC2)c1C	-1	.	-20	-17%	?	?
O=C(N1CCOCC1)N1CCC(n2nnc3cc(F)ccc32)CC1	2	10µM*	-9	?	-19%	-14%
C=C(C)Cc1c(C)c(C#N)c2[nH]c3ccccc3n2c1=O	-1	-16%	19	13µM*	?	14%
CNC(=S)N(C)[C@H]1c2c(ccc3ccccc23)OC[C@H]1CO	-4	-10%	-9	5%[46.1 µM]	21%[46.1 µM]	87%
COCCCn1c(-c2ccc(OC)cc2)cc(C(=O)NC2CCCCCCC2)c1C	-3	15µM*	-13	?	?	13µM*
Cc1cc(C)cc(NC(=O)Cn2c(=O)n(Cc3ccc4c(c3)OCO4)c(=O)c3oc4ccccc4c32)c1	.	.	.	.	3%[46.1 µM]	.
CCOC(=O)Cc1csc(SCn2nnc3ccccc3c2=O)n1	9	6%	6	-3%	-14%	-9%
C=CCNS(=O)(=O)c1cc(S(=O)(=O)NCC=C)c(OC)cc1OC	1	2.9µM*	-5	8%[46.1 µM]	14%	236%
CCN(CC)S(=O)(=O)c1ccc(N2CCOCC2)c(NC(=O)c2ccccc2)c1	7	?	-12	30%	-1%	?
Nc1nonc1-c1noc(-c2ccccc2Br)n1	30*	?	38*	5%	?	41%
COc1ccc(-c2nc(N)ncc2-c2ccccc2)c(O)c1	1	-24%	-4	.	.	0%
S=c1[nH]nc(-c2ccncc2)n1Cc1ccccc1	-3	7%	-9	-11%	0%	13%
COC(=O)C(CC(=O)c1ccc(Br)cc1)n1nc(C)cc1C (configuration not stated)	-3	1%	-7	8%[46.1 µM]	-14%[46.1 µM]	-15%
Cc1ccc(C(=O)Sc2cccccc2=O)cc1	78*	2.9µM*	135*	?	?	4.1µM*
Cc1ccc(NC(=O)c2c(NC(=O)c3ccccc3Cl)sc3c2CCC3)cc1	.	.	.	.	23%[46.1 µM]	.
CN(C(=O)COC(=O)c1cc(-c2ccc(Cl)s2)nc2ccccc12)C1CCS(=O)(=O)C1 (configuration not stated)	5	-28%	19	.	.	13%
CCCc1cc(C(=O)Nc2sc3c(c2C(=O)OCC)CCCC3)no1	-4	-17%	1	.	.	3%
CCOc1cc(C)ccc1OCc1nnc(SCC(=O)c2cccc([N+](=O)[O-])c2)n1C	1	12µM*	-10	-5%	-3%	?
Nc1ncc(Br)cc1S(=O)(=O)N1CCCCCC1	3	21%	-5	-7%[46.1 µM]	13%[46.1 µM]	7%
O=C(N/N=C/c1ccccn1)c1ccc([N+](=O)[O-])cc1	36*	8.3µM*	100*	-4%[46.1 µM]	20%	?
CCOC(=O)C1=C(CNCc2ccc(C)cc2)NC(=O)NC1c1ccc(OC)cc1 (configuration not stated)	-2	.	-4	5µM*	?	?
Cc1oc2c(c(=O)c1C)C(=O)CC(c1ccccc1)C2 (configuration not stated)	6	?	25	-20%	?	?
SMILES	CHX counter	Pf growth 96h	Shiga inhibitor	MARV entry inh	LASV entry inh	Pf growth 48h
COc1ccc(NC(=O)c2ccc(-c3ccc([N+](=O)[O-])cc3)o2)cc1OC	-3	6%	9	?	?	-13%
COc1ccc(C(=O)CSc2nc(SC)ns2)cc1OC	6	?	-12	-26%	-16%	?
Cc1cccc(NC(=O)c2ccc(OCC3CCCO3)cc2)c1C (configuration not stated)	30*	32%	45*	?	-10%	13%
O=S(=O)([O-])CCC[n+]1ccc(Oc2ccccc2)cc1	2	?	11	.	.	-11%
CN(CC(=O)Nc1ccc(Cl)c(Cl)c1)C(=O)C12CC3CC(CC(C3)C1)C2	-1	7.4µM*	-3	?	?	?
COc1ccc(NC(=O)NCc2cccnc2)cc1	8	?	-11	.	.	13%
O=C(NCC1CCCO1)c1ccc(C(=O)NCC2CCCO2)cc1 (configuration not stated)	-2	0.47µM*	-1	16%	-2%	43%
COc1ccc(-c2csc(C)n2)cc1OC	5	8%	1	9%	2%	.
COc1ccc(C(=O)Nc2ccccc2C(=O)NCCCn2ccnc2)cc1	-1	?	33	-13%	1%	?
CC1(C)CC(=O)C2=C(C1)O[C@@]1(CCCCN3C(=O)c4ccccc4C3=O)Cc3ccccc3C2O1	9	1.7µM*	i	.	.	1.7µM*
CC(C)(C)C(=O)OCc1nc(-c2ccc3c(c2)OCCO3)cs1	54*	162%	114*	.	.	91%
Cc1ccnc2nc(NC(=O)c3ccco3)nn12	26*	8%	48*	.	.	78%
CC(C)Oc1ccc(S(=O)(=O)N2CCCCC2)cc1NC(=O)CN1C(=O)NC(C)(C2CC2)C1=O (configuration not stated)	.	-13%	.	?	1%	?
COc1ccc(CC(=O)Nc2cccc(-c3cn4ccccc4n3)c2)cc1	46*	45%	+	?	?	39%
COCCOc1cc(N(CC(=O)N(C)C)S(=O)(=O)c2ccccc2)c(Cl)cc1Cl	14	12µM*	19	-3%[46.1 µM]	-16%	4%
CCOc1ccc(C(C)(C)C)cc1S(=O)(=O)N1CC(C)OC(C)C1 (configuration not stated)	-3	.	17	-26%	-15%	12µM*
CCN(CC)CCCNC(=O)c1cc2c(-c3ccc(Cl)cc3)nn(C)c2s1	13	?	14	.	.	.
CC(C)(C)C(=O)Nc1ccc(F)cc1[N+](=O)[O-]	-4	27%	-9	.	.	-1%
O=C(Cc1ccc(Cl)cc1)Nc1cc(Cl)ccn1	.	.	.	?	-11%[46.1 µM]	.
CCCCC(c1nnnn1C1CCCC1)N1CCN(C(=O)c2ccco2)CC1 (configuration not stated)	8	.	19	-6%[46.1 µM]	-7%	2.1µM*
COc1ccc(NC(=O)Nc2nnc(Cc3ccc(OC)c(OC)c3)s2)cc1	-1	12µM*	-4	.	.	-29%
CC1CN(C(=O)c2cn3ccccc3n2)CC(C)O1 (configuration not stated)	-1	41%	-4	14%	?	45%
Cc1ccc(Nc2nc(-c3ccc(F)cc3)cs2)nc1	53*	31%	77*	.	.	209%
O=C(NC1CCCCC1)c1cc(-c2ccccc2Cl)on1	45*	15%	137*	-22%[46.1 µM]	-8%	87%
Cn1c(=O)c(C(=O)c2ccccc2)c(O)c2ccccc21	.	.	.	11%[46.1 µM]	-2%	.
CC(=NCCCN(C)C)C1=C(O)c2ccccc2C1=O	31	0%	84	3%	13%	30%
CCCC[C@]12Cc3cc(OC)c(OC)cc3C(O1)C1=C(O2)C(=O)c2ccccc2C1=O	-2	26%[5.75 µM]	i	.	.	1.3µM*
